The record followed here is ChEMBL document CHEMBL3988442, “University of Dundee, Small-Polar-MMV Screening Library” (2021).

The experiment deals with T1, Aspartate--tRNA(Asp/Asn) ligase (Mycobacterium tuberculosis (strain ATCC 25618 / H37Rv)) (UniProt P9WFW3).
T1 sequence (whole entry): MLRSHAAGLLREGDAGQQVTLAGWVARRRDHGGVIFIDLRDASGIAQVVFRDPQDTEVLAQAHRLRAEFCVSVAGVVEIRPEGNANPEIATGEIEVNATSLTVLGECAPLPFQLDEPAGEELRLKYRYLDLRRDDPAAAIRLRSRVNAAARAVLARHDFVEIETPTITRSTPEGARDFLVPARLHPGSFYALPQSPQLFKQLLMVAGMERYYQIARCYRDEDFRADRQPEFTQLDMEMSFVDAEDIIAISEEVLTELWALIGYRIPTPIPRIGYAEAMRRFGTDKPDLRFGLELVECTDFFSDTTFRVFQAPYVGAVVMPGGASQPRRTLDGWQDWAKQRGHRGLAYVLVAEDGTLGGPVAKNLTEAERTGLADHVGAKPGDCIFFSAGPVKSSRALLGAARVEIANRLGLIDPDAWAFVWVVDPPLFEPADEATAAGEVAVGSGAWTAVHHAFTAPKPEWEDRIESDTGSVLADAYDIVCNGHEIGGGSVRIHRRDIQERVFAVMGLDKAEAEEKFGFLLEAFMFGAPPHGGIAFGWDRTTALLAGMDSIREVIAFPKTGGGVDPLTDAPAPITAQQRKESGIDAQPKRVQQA
Description: Assay for Asp RNA synthetase-1 from Mycobacterium tuberculosis. The format is functional. On the set-up: scale not given: in the data most compounds retested in dose-response had high values. The note with it: 30 µM.
As to `Cn1ccc(C(=O)N2CCC(Cc3cccc4cccnc34)C2)n1` (stereo not given), the Percent Effect was -7.19%.
The same measure for `CC(=O)NCCc1ccc(C(=O)N2CCCC2c2cnn(C)c2)cc1` (stereo not given): 3.04%; for `COc1ccccc1C1(C(=O)NCCN2CCOCC2)CCOCC1`: 10.8%; for `Cc1cccc(CNC(=O)CNc2cc(CO)ccc2Cl)c1`: 5.12%.
The same measure for `O=C(NCc1cnc2n1CCN(CC1CC1)CC2)C1CCC1`: -5.77%; for `CCc1noc(C2CCCCN2C(=O)c2nnc3ccccc3n2)n1` (stereo not given): 1.83%.
The result for `O=C(Nc1cccc(CN2CCOC2=O)c1)N1CCOCC1` reads 1.78%; that for `O=C(c1cnccn1)N1CCc2ncnc(-c3cccnc3)c2CC1`, -2.48%; that for `Cc1cc(CN2CCC(c3ccnn3CCO)CC2)no1`, -1.46%.
With `Cc1ccc(NC2CCN(C(=O)c3ccsc3)CC2)nn1`, the Percent Effect is -2.79%.
The same measure for `Cc1cc2c(=O)n3c(nc2s1)CCN(C(=O)c1ccncc1)CC3`: 0.789%.
The result for `Cc1ccccc1-c1cncc(C2CCN(C)CC2)n1` reads 2.52%; that for `NC(=O)Cc1ccc(NC(=O)C2CCOCC2)cc1`, 1.11%.
The same measure for `COc1cc(C(=O)N(C2CC2)C2CC(=O)NC2=O)ccc1C` (stereo not given): -3.91%; for `CCc1nc(C2CCCN(C(=O)c3cn(C)nc3C)C2)no1` (stereo not given): -7.17%.
Turning to `O=C(Cc1ccc2c(c1)OCCO2)N1CCCC(n2cccn2)C1` (stereo not given), the Percent Effect was -1.07%.
The result for `Cn1cnc(S(=O)(=O)NCCN2CCCCCC2=O)c1Cl` reads -1.7%; that for `O=C(CC1CCCCC1)N1CCN(C(=O)NCc2ccccn2)CC1`, 2.1%; that for `COC(=O)CC(c1ccc(OC)c(OC)c1)c1oc(C)cc(=O)c1O` (stereo not given), -0.938%.
The result for `CN(Cc1ccco1)C(=O)C1CSCN1C(=O)c1cccnc1` (stereo not given) reads 2.02%.
The same measure for `NC(=O)c1ccc(N2CCCCC2)c(NC(=O)c2cc(Br)ccc2F)c1`: 11%.
On to `Cc1ccc(-c2nnc(SCC(=O)O)n2-c2ccc(C)cc2)cc1`, for which the Percent Effect is 0.544%.
As for `COc1ccc(CN(Cc2cncn2C)CC2CCCO2)cc1OC` (stereo not given), the Percent Effect was 4.27%.
The same measure for `CN(Cc1ccco1)C[C@H]1OC[C@@H]2CCN(Cc3cccs3)C[C@@H]21`: 3.35%.
For the compound `COc1ccc(NC(=O)C2CCOC2)c(N2CCN(C(C)=O)CC2)n1` (stereo not given), the Percent Effect was found to be 1.42%.
As to `CNC(=O)COc1ccc(CNCc2ccc(F)cc2F)cc1`, the Percent Effect amounted to 3.4%.
The same measure for `O=C(O)c1cc2c(nc1O)CC(c1cccs1)CC2=O` (stereo not given): 2.79%; for `CC(C)CN1C(=O)C2(CCN(Cc3nccs3)C2)c2ccccc21` (stereo not given): -0.662%.
The same measure for `COCCNC(=O)Nc1ccc(-n2cncn2)c(F)c1`: -2.66%; for `COCc1ccccc1C(=O)N1CCCC(n2nc(C)cc2C)C1` (stereo not given): -2.97%; for `CCc1nnc2n1CCN(Cc1csc(-c3ccc(C)o3)n1)C2`: 0.544%.
The result for `COc1ncccc1CN1CCn2c(Cn3cncn3)cnc2C1` reads -2.81%; that for `CCc1nc(CN2CCCN(C(=O)c3cn[nH]c3CC)CC2)cs1`, -1.54%; that for `COC(=O)C1CCN(C(=O)c2ccc(NS(C)(=O)=O)c(C)c2)CC1`, -2.94%.
With `O=C(C1CCCc2[nH]ncc21)N1CCCCCC1` (stereo not given), the Percent Effect was -0.324%.
The result for `Cc1ccc(-c2nnc(CN3CCc4cnc(C)nc4C3)o2)cc1` reads 2.13%; that for `CC(C)(C)C(=O)N1C[C@H](c2ccsc2)[C@H]2CN(Cc3cccs3)CC[C@H]21`, -0.28%.
As for `CN(C)Cc1nnc(C2CCN(C(=O)CCc3cccs3)CC2)n1C`, the Percent Effect was -0.948%.
Regarding `CC(C)OCCC(=O)N(C)CCCc1cc(-c2ccccc2)no1`, the Percent Effect worked out at 2.1%.
The result for `Cc1cn2c(n1)CCC(NC(=O)c1ccc(CS(C)(=O)=O)o1)C2` (stereo not given) reads -4.46%.
